Inhibition data for twelve molecules are collected here from ChEMBL document CHEMBL3433997, “St. Jude Leishmania screening dataset” (2016).

Each structure is given as a SMILES string.

Type in all cases: functional
In test [1] the target is Solute carrier family 2, facilitated glucose transporter member 1 (Homo sapiens) (UniProt P11166). Put plainly: ST_JUDE_LEISH: Cytotoxicity at 2uM final concentration against transgenic Leishmania Mexicana promastigotes LmGLUT1 that are glucose transport deficient and complemented with the human glucose transporter GLUT1. Activity is measured by DNA content using SYBR green in vitro.

The target in test [2] is Hexose transporter 1 (Plasmodium falciparum) (UniProt O97467). Put plainly: ST_JUDE_LEISH: Cytotoxicity at 2uM final concentration against transgenic Leishmania Mexicana promastigotes LmPfHT that are glucose transport deficient and complemented with the Plasmodium falciparum hexose transporter. Activity is measured by DNA content using SYBR green in vitro.
For test [3], the target named is Glucose transporter (Leishmania mexicana) (UniProt O61059). Put plainly: ST_JUDE_LEISH: Cytotoxicity at 2uM final concentration against transgenic Leishmania Mexicana promastigotes LmGT2 that are glucose transport deficient and complemented with the L. Mexicana glucose transporter 2. Activity is measured by DNA content using SYBR green in vitro.

Sequence of Solute carrier family 2, facilitated glucose transporter member 1 (Homo sapiens) (P11166 whole entry): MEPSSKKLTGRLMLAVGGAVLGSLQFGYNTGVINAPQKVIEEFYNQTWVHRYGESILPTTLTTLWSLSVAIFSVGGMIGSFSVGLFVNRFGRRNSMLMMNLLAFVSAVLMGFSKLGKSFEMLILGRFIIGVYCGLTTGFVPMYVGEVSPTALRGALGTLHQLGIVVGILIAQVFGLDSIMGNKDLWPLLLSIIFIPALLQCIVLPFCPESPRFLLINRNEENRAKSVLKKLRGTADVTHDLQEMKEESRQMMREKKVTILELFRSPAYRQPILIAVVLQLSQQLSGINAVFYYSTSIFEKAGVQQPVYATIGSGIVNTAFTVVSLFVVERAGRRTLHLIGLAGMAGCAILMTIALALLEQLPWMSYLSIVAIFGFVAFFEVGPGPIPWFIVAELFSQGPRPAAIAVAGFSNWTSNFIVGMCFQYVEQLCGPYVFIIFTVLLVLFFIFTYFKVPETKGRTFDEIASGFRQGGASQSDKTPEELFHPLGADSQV

For `CC(C)CCN1CCCN(Cc2cccc(C(=O)Nc3ccc(C(C)(C)C)cc3)c2)CC1`, the inhibition (in general, the relative decrease from the control value, in per cent) in test [1] was found to be 3.18%; in test [2] it was 0.18%; in test [3], 2.78%.

As for `CC1CCN(c2nc(C(=O)Nc3ccc(F)cc3C(F)(F)F)c(C(C)C)s2)CC1`, the inhibition in test [1] amounted to 1.3%; in test [2] it was 2.16%; in test [3], 2.29%.

Turning to `FC(F)(F)c1cccc(C=NNc2nc3ccccc3[nH]2)c1`, the inhibition in test [1] came to 10.7%; in test [2], 8.25%; in test [3], 5.13%.

As to `CC(=O)c1c[nH]c(C(=O)Nc2ccc(-c3cn4ccccc4n3)cc2)c1`, the inhibition worked out at 11.8% in test [1], 10.9% in test [2] and 10.2% in test [3].

Consider `CCCCCCCCc1c(C)[nH]c(C)c(Cl)c1=O`, for which the inhibition was 0.5% in test [1], 0.28% in test [2] and -0.99% in test [3].

For the molecule `COc1ccc2nccc([C@@H](O)CN3CCC(c4cc(-c5ccc(Cl)cc5)[nH]n4)CC3)c2n1`, the inhibition in test [1] is 64.9%; in test [2], 78.2%; in test [3], 81.2%.

Consider `O=C(c1cccs1)N(Cc1cccc(-c2ccc(CNCCc3ccccc3)cc2)c1)C1CCN(Cc2ccccc2)CC1`, for which the inhibition in test [1] came out at 9.9%; in test [2] it was 7.55%; in test [3], 9.34%.

Consider `CC(=O)Oc1c(Cl)c(C)nc(C)c1-c1ccc(Oc2ccc(Cl)cc2)cc1`, for which the inhibition turned out to be 9.11% in test [1], 9.67% in test [2] and 4.45% in test [3].

For `CS(=O)(=O)c1ccc2[nH]c(-c3cc(-c4ccc(OCCN5CCOCC5)cc4)cnc3N)nc2c1`, the inhibition in test [1] was determined as 6.63%; in test [2] it was 6.02%; in test [3] it was 4.16%.

Regarding `COc1ccc2ncc(F)c([C@@H](O)CN3CCC(NCc4ccc5c(c4)NCCS5)CC3)c2n1`, the inhibition in test [1] was 8.36%; in test [2] it was 8.01%; in test [3], -5.06%.

For `CC(C)CNC(=O)c1cncc(-c2ccc(CNC3Cc4ccccc4C3)cc2)c1`, the inhibition in test [1] is -0.34%; in test [2], 1.58%; in test [3], -0.51%.

In the case of `OC1CCCN(Cc2ccc(-c3cccc(-c4nc5cc(F)ccc5[nH]4)c3)cc2)C1` (stereo unspecified), the values for the inhibition in test [1], in test [2] and in test [3] were 7.7%, 7.1% and 5.69%, respectively.
